# In PubChem BioAssay (NCATS):
# Results filed as inconclusive are left out. A call without a number means that no potency is given here. Some compounds were tested as several samples or in several runs, with calls that do not always agree. Activity calls are given as the source filed them. Unless noted, calls come from the whole dose curve; as a rule, active = well fitted curve in the direction sought with a large enough effect; inconclusive = small, poorly fitted or top-dose-only effect, or another doubt; inactive = no such curve, though single readings can be large; an effect the other way counts as inactive or inconclusive.
# Tests used:
# [1] = target: Cytochrome P450 3A4 (Homo sapiens) (UniProt P08684); experiment: qHTS Assay for Inhibitors and Substrates of Cytochrome P450 3A4 (AID 884); note: potency is the fitted concentration of half-maximal effect; nearly all actives have a fitted effect of over 50% in size
# Method in brief: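 Luminescent readout of luciferin produced by CYP3A4 (20 nM) dealkylation of Luciferin-PPXE, 25 uM (its KM). NADPH-driven reaction ran 60 min at RT after 10 min compound preincubation; data scaled to 57 uM ketoconazole as 100% inhibition.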
# [2] = target: Cytochrome P450 3A4 (Homo sapiens) (UniProt P08684); experiment: qHTS Assay for Activators of Cytochrome P450 3A4 (AID 885); note: nearly all actives have a fitted effect of over 65% in size
# Method in brief: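 Luminescent readout of luciferin formed from 25 uM Luciferin-PPXE (KM level) by 20 nM CYP3A4 in 200 mM KPO4, with 60 min NADPH-driven reaction at room temperature after 10 min compound exposure. Ketoconazole (57 uM) defined 100% inhibition.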
# [3] = target: Alpha-galactosidase (Coffea arabica) (UniProt Q42656); experiment: Counterscreen for Glucocerebrosidase Inhibitors: qHTS Assay for Coffee Bean alpha-Galactosidase at pH 4.5 (AID 957); note: series mostly up to about 77 µM
# Method in brief: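 Quantitative HTS of compounds (0.7 nM to 77 uM) against coffee bean alpha-galactosidase at pH 4.5, measuring 4-methylumbelliferone fluorescence released from 80 uM substrate.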
# [4] = qHTS for differential inhibitors of proliferation of Plasmodium falciparum line W2 (AID 1883); settings: Potency: Plasmodium falciparum W2 proliferation inhibition;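 note: potency is the fitted concentration of half-maximal effect; parasites grown with compound for 72 h before lysis and staining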
# [5] = qHTS for differential inhibitors of proliferation of Plasmodium falciparum line HB3 (AID 1886); settings: Potency: Plasmodium falciparum HB3 proliferation inhibition;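 note: potency is the fitted concentration of half-maximal effect; parasites grown with compound for 72 h before SYBR Green readout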
# [6] = target: M-phase phosphoprotein 8 (Homo sapiens) (UniProt Q99549); experiment: qHTS Validation Assay for Inhibitors for MPP8 Chromodomain Interactions with Methylated Histone Tails (AID 488949); note: nearly all actives have a fitted effect of over 55% in size; note: potency is the fitted concentration of half-maximal effect
# Method in brief: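 50 nM MPP8 + 50 nM b-H3K9me3 peptide, PBS pH 7.4/0.01% Tween-20, 30 min RT; + cpd 30 min RT; + AlphaScreen donor/Ni-chelate acceptor beads 10 ug/mL final, 30 min dark; luminescence read.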
# [7] = target: Chromobox protein homolog 1 (Homo sapiens) (UniProt P83916); experiment: qHTS Validation Assay for Inhibitors of HP1-beta Chromodomain Interactions with Methylated Histone Tails (AID 488953); note: potency is the fitted concentration of half-maximal effect; nearly all actives have a fitted effect of over 50% in size
# Method in brief: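 Compounds pinned into a preassembled complex of HP1-beta and trimethyl-K9 histone H3(1-18) biotin peptide (50 nM each; PBS pH 7.4, 0.01% Tween-20). After 30 min, bead-based AlphaScreen detection followed.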
# [8] = Validation screen for small molecules that induce genotoxicity in human embryonic kidney (HEK293T) cells expressing luciferase-tagged ELG1 (AID 493106)
# Method in brief: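 In this validation screen, increased ELG1-luciferase signal flags compounds causing genetic stress. HEK293T reporter cells are treated 16 hr (37 °C, 5% CO2), developed with ONE-Glo for 30 min at room temperature, and imaged on a CCD-based reader.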
# [9] = target: ATPase family AAA domain-containing protein 5 (Homo sapiens) (UniProt Q96QE3); experiment: Validation screen for small molecules that inhibit ELG1-dependent DNA repair in human embryonic kidney (HEK293T) cells expressing luciferase-tagged ELG1 (AID 493107); note: potency is the fitted concentration of half-maximal effect; nearly all actives have a fitted effect of over 70% in size
# Method in brief: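 Compounds reducing 5-fluorouridine-driven ELG1-luciferase signal in HEK293T cells were scored; exposure lasted 16 hr at 37 °C with luminescence detected via ONE-Glo.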
# [10] = Inducers of the Endoplasmic Reticulum Stress Response (ERSR) in human glioma: Validation (AID 504836)
# Method in brief: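 ERSR induction read as luciferase luminescence (Bright-Glo, 10 min at room temperature) in stably transfected human U87-MG glioma cells exposed to compounds for 16 h, using GRP78 as sensor.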
# [11] = target: Arylsulfatase A (Homo sapiens) (UniProt P15289); experiment: qHTS screen for enhancers of Arylsulfatase A (ASA1): LOPAC Validation Assay (AID 720538)
# Method in brief: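 MLD patient fibroblasts (SV40, ASA-I179S), 1536-well; adhere 6 hrs; cpd 48h, 37 degree C, 5% CO2; pNCS 0.5mM final in lysis buffer, 14h RT; stop 1N NaOH final; fluor. Ex525/Em598.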
# [12] = target: Nuclear receptor subfamily 1 group I member 3 (Homo sapiens) (UniProt Q14994); experiment: Primary qHTS for antagonist of constitutive androstane receptor (CAR) against the NCATS DSHEA and TCM libraries (AID 1794836);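 note: HepG2 cells stably expressing hCAR with CYP2B6 luciferase reporter stimulated by CITCO; series mostly up to about 40 µM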
# Method in brief: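 Antagonist mode: CAR reporter luminescence (ONE-Glo) in HepG2-CYP2B6-hCAR cells stimulated with 48 uM CITCO (final) over 24 h at 37 C, compounds titrated; viability read first by CellTiter-Fluor fluorescence.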
# [13] = KB-8-5-11 P-gp reporter qHTS against the NCATS DSHEA and TCM libraries (AID 1919977); note: potency is the fitted concentration of half-maximal effect
# Method in brief: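 KB-8-5-11, 500 cells/well, DMEM/10% FBS without colchicine; 4 h attach; cpd titrations, 72 h, 37C/5% CO2; CellTiter-Glo, 30 min RT, luminescence.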
# [14] = HepG2 viability counterscreen (readout 2: ATP content) against the NCATS DSHEA and TCM libraries (AID 1794840)
# Method in brief: (§1)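 Same wells read twice: first fluorescence from cleaved GF-AFC substrate (25 uM final, 30 min, 37C) for live-cell protease, then CellTiter-Glo luminescence after 30 min at room temperature for ATP. HepG2 cells were exposed ~24 h to substances.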
# [15] = HepG2 viability counterscreen (readout 1: protease activity) against the NCATS DSHEA and TCM libraries (AID 1794841);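 note: cells exposed to compounds for about 24 h before the protease read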
# Method in brief: as §1
# [16] = target: Cytochrome P450 2C19 (Homo sapiens) (UniProt P33261); experiment: qHTS for inhibitors of CYP2C19 against the NCATS DSHEA and TCM libraries (AID 1919974);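 note: luminescence from luciferin released by CYP2C19 oxidation of a pro-luciferin substrate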; note: potency is the fitted concentration of half-maximal effect
# Method in brief: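 Isoform-specific enzyme and substrate levels; enzyme-free wells as background. Reaction: 1x NADPH regenerating system, 30-45 min, room temperature, shielded from light; luminescent detection reagent added, 30 min.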
# [17] = KB-3-1 P-gp reporter qHTS against the NCATS DSHEA and TCM libraries (AID 1919975)
# Method in brief: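 KB-3-1 parental line, 1536-well qHTS: cells seeded, ~4 h attachment, pintool compound addition, ~72 h at 37C, then CellTiter-Glo, 30 min RT, luminescence. Concentration-response format.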
# [18] = target: Cytochrome P450 1A2 (Homo sapiens) (UniProt P05177); experiment: qHTS for inhibitors of CYPIA2 against the NCATS DSHEA and TCM libraries (AID 1919976); note: potency is the fitted concentration of half-maximal effect
# Method in brief: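 Furafylline served as the plate control. Compounds met CYP1A2 and pro-luciferin substrate 15 min before NADPH regeneration solution (1x) was added; after 30-45 min at RT, P450-Glo reagent was added for 30 min and luminescence was measured.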
# [19] = qHTS Counterscreen for compound interference against the NCATS DSHEA and TCM libraries (AID 1919978); settings: firefly luciferase detection reagent interference, luminescence;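 note: compounds preincubated with 1 µM D-luciferin or buffer before detection reagent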
# Method in brief: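 Compounds, titrated from 19.5 nM to 39.8 uM final, were pinned onto 1 uM D-luciferin or plain 100 mM potassium phosphate. After 15 min at room temperature, luciferin detection reagent was added for 30 min before the luminescence read.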
# [20] = Dual reporter qHTS for agonist of Pregnane X Receptor (hPXR) against the NCATS DSHEA and TCM libraries: Fluorescence readout (AID 1920058)
# Method in brief: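 In this qHTS counter-read, reporter-bearing HepG2 cells in charcoal-stripped serum received substances for approximately 24 h before viability was assessed fluorometrically with CellTiter-Fluor.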
# [21] = target: Nuclear receptor subfamily 1 group I member 2 (Homo sapiens) (UniProt O75469); experiment: Dual reporter qHTS for agonist of Pregnane X Receptor (hPXR) against the NCATS DSHEA and TCM libraries: Luminescence readout (AID 1920059)
# Method in brief: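 Luminescent PXR reporter read (ONE-Glo) after a CellTiter-Fluor viability read, following 24 h, 37C treatment of HepG2 cells stably carrying hPXR-Luc.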
# [22] = target: Nuclear receptor subfamily 1 group I member 2 (Homo sapiens) (UniProt O75469); experiment: Dual reporter qHTS for antagonist of Pregnane X Receptor (hPXR) against the NCATS DSHEA and TCM libraries: Luminescence Readout (AID 1920060);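 note: HepG2 cells carrying hPXR luciferase reporter stimulated with rifampicin at 2 µM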
# Method in brief: (§2)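 In antagonist mode, 2 uM rifampicin was added to hPXR-Luc HepG2 cells alongside test substances, incubated 24 h at 37 C; luminescence gave reporter activity, and CellTiter-Fluor fluorescence (405/540 nm) gave viability.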
# [23] = Dual reporter qHTS for antagonist of Pregnane X Receptor (hPXR) against the NCATS DSHEA and TCM libraries: Fluorescence Readout (AID 1920061)
# Method in brief: as §2
# [24] = Viability counterscreen for antagonist of constitutive androstane receptor (CAR) against the NCATS DSHEA and TCM libraries (AID 1794837);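 note: compound exposure lasted 24 h before viability reading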
# Method in brief: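 Cells: HepG2 line carrying CYP2B6 reporter and hCAR, seeded and attached 5 h. Then pin-transferred test substances plus agonist CITCO at 48 uM final; 24 h incubation; fluorogenic viability reagent, 1 h.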
# [25] = Viability counterscreen for agonist of constitutive androstane receptor (CAR) against the NCATS DSHEA and TCM libraries (AID 1794838);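 note: HepG2 cells with CYP2B6 reporter and hCAR plus 0.75 µM PK11195 antagonist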
# Method in brief: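 Cell health was measured as CellTiter-Fluor signal in HepG2-CYP2B6-hCAR cells treated for 24 h with substances alongside the hCAR antagonist PK11195 (0.75 uM final).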
# [26] = target: Nuclear receptor subfamily 1 group I member 3 (Homo sapiens) (UniProt Q14994); experiment: Primary qHTS for agonist of constitutive androstane receptor (CAR) against the NCATS DSHEA and TCM libraries (AID 1794839); settings: Potency: CAR antagonist co-added at 0.75 µM unless noted;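 note: HepG2 cells expressing human CAR with a CYP2B6 reporter plus PK11195 antagonist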
# Method in brief: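 qHTS, agonist mode: HepG2-CYP2B6-hCAR, 2,500 cells/well, 5 h attach; cpds + PK11195 0.75 µM final; 24 h, 37 °C, 5% CO2. Readouts: CellTiter-Fluor (405/540 nm), then ONE-Glo luminescence.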
# [27] = target: Peroxisome proliferator-activated receptor delta (Homo sapiens) (UniProt Q03181); experiment: qHTS assay for small molecule agonists of peroxisome proliferator-activated receptor delta signaling (AID 588534; calls by dose curve)
# Method in brief: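 EC50 and efficacy values derive from Hill fits of a concentration series in a beta-lactamase reporter cell assay. Exposure is 18 hrs at 37 C, with CCF4 fluorescence as the readout.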
# Chain of Nuclear receptor subfamily 1 group I member 3 (Homo sapiens) (Q14994 whole entry, looked up): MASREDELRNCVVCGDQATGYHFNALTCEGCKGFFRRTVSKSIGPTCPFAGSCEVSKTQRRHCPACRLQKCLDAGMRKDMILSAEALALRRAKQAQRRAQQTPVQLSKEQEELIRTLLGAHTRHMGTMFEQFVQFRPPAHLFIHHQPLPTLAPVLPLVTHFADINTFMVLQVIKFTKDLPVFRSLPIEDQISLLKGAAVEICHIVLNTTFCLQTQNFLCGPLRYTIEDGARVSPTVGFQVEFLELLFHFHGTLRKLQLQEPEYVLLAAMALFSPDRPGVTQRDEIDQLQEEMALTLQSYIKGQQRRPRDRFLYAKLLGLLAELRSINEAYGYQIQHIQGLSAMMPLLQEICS
# Chain of Nuclear receptor subfamily 1 group I member 2 (Homo sapiens) (O75469 whole entry, looked up): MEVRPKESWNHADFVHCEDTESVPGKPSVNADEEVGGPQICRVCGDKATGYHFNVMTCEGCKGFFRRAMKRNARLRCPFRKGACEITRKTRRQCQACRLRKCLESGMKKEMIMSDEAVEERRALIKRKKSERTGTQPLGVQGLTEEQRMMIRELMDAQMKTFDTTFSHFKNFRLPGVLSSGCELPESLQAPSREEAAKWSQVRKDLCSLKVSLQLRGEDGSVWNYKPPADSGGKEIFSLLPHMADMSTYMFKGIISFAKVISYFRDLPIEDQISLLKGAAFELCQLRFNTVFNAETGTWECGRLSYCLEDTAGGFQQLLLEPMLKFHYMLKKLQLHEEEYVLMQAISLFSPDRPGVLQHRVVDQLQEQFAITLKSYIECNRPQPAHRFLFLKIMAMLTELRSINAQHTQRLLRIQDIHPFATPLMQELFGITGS
# Chain of Cytochrome P450 2C19 (Homo sapiens) (P33261 whole entry, looked up, canonical isoform): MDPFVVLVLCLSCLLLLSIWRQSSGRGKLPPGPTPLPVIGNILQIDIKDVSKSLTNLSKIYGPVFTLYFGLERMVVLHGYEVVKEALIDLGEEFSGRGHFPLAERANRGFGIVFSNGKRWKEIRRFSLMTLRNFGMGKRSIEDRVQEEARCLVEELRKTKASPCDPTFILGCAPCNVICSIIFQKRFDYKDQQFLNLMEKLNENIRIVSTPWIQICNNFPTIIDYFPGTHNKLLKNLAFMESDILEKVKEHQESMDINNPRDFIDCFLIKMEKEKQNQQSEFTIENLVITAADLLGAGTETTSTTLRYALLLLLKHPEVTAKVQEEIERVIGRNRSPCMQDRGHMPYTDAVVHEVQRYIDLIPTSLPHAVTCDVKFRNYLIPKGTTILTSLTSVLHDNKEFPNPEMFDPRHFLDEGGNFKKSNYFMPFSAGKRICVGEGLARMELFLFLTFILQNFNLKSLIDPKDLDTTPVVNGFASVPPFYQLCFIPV
# Chain of M-phase phosphoprotein 8 (Homo sapiens) (Q99549 whole entry, looked up): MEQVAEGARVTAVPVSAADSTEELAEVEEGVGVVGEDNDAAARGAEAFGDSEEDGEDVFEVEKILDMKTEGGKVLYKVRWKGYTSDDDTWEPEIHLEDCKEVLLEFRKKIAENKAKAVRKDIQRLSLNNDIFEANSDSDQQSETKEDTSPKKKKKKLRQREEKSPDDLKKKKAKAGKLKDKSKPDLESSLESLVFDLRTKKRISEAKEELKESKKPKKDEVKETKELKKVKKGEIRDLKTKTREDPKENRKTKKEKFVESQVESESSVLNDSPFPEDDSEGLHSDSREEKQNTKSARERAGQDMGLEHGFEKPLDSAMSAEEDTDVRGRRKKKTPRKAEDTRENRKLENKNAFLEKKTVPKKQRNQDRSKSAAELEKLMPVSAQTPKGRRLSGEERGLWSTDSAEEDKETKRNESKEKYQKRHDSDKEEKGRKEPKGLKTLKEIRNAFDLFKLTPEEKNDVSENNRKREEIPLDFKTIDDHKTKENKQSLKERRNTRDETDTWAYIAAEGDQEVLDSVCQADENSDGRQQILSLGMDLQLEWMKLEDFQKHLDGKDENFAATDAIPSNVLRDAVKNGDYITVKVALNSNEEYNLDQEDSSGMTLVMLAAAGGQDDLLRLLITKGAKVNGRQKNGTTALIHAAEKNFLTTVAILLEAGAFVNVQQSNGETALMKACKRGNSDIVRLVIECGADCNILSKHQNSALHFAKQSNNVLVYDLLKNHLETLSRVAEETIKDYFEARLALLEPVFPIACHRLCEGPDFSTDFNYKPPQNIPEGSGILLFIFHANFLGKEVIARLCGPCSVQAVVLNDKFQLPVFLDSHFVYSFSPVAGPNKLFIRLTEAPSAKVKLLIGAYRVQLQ
# Chain of Cytochrome P450 3A4 (Homo sapiens) (P08684 whole entry, looked up): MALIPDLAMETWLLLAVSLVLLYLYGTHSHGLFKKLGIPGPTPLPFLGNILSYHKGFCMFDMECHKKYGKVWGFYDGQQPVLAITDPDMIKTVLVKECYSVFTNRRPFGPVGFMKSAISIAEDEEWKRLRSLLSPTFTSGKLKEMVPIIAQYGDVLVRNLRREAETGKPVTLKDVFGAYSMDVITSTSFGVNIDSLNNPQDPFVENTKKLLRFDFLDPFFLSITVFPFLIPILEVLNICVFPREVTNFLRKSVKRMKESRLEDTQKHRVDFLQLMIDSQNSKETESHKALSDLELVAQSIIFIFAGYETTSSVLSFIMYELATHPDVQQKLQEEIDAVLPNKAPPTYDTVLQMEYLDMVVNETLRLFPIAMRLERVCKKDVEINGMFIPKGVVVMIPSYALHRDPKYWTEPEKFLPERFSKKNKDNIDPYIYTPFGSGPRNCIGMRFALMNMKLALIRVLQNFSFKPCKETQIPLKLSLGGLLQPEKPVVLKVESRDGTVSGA
# Chain of Chromobox protein homolog 1 (Homo sapiens) (P83916 whole entry, looked up): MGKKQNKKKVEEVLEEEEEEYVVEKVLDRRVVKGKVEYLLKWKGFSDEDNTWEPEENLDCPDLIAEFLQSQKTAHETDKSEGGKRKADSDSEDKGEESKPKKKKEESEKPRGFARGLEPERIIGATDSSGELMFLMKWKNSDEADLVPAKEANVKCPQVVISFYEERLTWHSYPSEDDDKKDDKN
# Chain of Alpha-galactosidase (Coffea arabica) (Q42656 whole entry, looked up): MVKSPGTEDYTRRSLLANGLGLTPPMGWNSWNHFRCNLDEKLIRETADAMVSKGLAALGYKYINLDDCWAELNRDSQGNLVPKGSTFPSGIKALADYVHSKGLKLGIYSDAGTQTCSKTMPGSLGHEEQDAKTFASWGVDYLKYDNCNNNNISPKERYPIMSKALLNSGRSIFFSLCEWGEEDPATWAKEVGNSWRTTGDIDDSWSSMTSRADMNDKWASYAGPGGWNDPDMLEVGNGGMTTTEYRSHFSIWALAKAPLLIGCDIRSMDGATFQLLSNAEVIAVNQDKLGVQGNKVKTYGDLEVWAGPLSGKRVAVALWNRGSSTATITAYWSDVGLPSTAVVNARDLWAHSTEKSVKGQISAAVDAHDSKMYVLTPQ
# Chain of Cytochrome P450 1A2 (Homo sapiens) (P05177 whole entry, looked up): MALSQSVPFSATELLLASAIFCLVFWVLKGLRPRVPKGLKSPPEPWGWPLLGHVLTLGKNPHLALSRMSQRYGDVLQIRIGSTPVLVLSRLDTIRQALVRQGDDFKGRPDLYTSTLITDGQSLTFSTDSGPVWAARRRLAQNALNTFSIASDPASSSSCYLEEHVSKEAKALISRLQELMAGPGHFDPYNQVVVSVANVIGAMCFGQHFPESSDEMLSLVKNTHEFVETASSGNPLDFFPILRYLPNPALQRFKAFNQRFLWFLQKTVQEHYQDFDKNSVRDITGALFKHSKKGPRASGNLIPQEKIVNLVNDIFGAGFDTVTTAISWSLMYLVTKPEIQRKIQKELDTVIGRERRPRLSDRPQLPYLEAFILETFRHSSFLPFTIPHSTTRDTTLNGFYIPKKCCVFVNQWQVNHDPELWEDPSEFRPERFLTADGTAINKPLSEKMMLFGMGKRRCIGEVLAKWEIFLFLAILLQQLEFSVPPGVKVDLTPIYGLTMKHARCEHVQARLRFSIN
# Chain of Peroxisome proliferator-activated receptor delta (Homo sapiens) (Q03181 whole entry, looked up): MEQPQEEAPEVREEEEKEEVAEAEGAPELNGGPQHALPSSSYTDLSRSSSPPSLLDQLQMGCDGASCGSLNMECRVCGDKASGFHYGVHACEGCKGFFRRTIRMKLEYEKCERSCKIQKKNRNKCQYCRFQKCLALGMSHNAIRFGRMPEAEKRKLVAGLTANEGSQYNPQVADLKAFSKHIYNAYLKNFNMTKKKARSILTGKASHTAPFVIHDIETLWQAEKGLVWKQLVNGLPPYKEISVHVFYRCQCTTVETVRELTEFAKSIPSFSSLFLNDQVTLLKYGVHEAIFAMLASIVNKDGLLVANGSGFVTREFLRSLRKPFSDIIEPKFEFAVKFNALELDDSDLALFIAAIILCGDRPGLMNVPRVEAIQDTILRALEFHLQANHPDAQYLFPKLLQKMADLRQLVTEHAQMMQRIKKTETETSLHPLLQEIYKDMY
# Chain of Arylsulfatase A (Homo sapiens) (P15289 whole entry, looked up): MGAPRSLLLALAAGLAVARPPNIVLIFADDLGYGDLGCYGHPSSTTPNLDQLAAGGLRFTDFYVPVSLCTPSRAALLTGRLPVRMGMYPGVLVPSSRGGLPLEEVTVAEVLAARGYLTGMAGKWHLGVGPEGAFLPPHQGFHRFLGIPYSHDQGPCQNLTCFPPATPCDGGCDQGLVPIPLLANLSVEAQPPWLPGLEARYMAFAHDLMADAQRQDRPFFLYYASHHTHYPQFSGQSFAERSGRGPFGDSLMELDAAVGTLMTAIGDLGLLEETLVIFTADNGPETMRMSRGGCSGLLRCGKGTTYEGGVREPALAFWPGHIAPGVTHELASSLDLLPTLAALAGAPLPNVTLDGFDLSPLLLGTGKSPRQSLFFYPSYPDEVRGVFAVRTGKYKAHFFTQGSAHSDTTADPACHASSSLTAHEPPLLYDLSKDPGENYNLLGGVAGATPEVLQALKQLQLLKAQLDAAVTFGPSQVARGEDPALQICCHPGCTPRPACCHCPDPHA
smiles,measurement,setting,value
COc1cc(OC)c(/C=C2/C(=O)Nc3ccccc32)c(OC)c1,Potency,[1],2.51 µM (active)
same,Potency,[2],inactive
same,outcome,[3],inactive
same,Potency,[4],12.6 µM (active)
same,Potency,[5],11.2 µM (active)
same,Potency,[6],12.6 µM (active) and inactive
same,Potency,[7],31.6 µM (active)
same,outcome,[8],inactive
same,Potency,[9],16.4 µM (active)
same,outcome,[10],inactive
same,outcome,[11],inactive
CC(C)(O)[C@@H]1CC[C@](C)([C@H]2[C@@H](O)C[C@@]3(C)[C@@H]4C[C@H](O)[C@H]5C(C)(C)[C@@H](O[C@@H]6OC[C@@H](O)[C@H](O)[C@H]6O[C@@H]6O[C@H](CO)[C@@H](O)[C@H](O)[C@H]6O)CC[C@@]56C[C@@]46CC[C@]23C)O1,Potency,[12],inactive
same,Potency,[13],inactive
C[C@@H]1OC(O[C@H]2[C@H](O)[C@@H](O)[C@H](OC[C@H]3O[C@@H](OC(=O)[C@]45CCC(C)(C)C[C@@H]4C4=CCC6[C@@]7(C)CC[C@H](OC8OC[C@H](O)[C@H](O)[C@H]8OC8O[C@@H](C)[C@H](O)[C@@H](O)[C@H]8O)[C@@](C)(CO)C7CC[C@@]6(C)[C@]4(C)CC5)[C@H](O)[C@@H](O)[C@@H]3O)O[C@@H]2CO)[C@H](O)[C@H](O)[C@H]1O (some centres not stated),Potency,[12],inactive
same,Potency,[13],inactive
O=S(=O)(O)O,outcome,[14],inactive
same,outcome,[15],inactive
same,Potency,[16],inactive
same,outcome,[17],inactive
same,Potency,[18],35.5 µM (active)
same,Potency,[13],inactive
same,max response,[19],-1.96% (inactive)
same,outcome,[20],inactive
same,Potency,[21],inactive
same,outcome,[22],inactive
same,outcome,[23],inactive
C=C[C@H]1CN2CCc3c([nH]c4ccccc34)[C@H]2C[C@@H]1/C(=C\OC)C(=O)OC,outcome,[24],inactive
same,outcome,[25],inactive
same,Potency,[26],inactive
same,outcome,[14],inactive
same,outcome,[15],inactive
same,Potency,[16],7.08 µM (active)
same,Potency,[13],22.4 µM (active)
same,max response,[19],-1.5% (inactive)
same,outcome,[20],inactive
same,outcome,[22],inactive
same,outcome,[23],inactive
COc1ccc(/C=C/c2cc(OC)cc(=O)o2)cc1,outcome,[27],inactive
same,Potency,[12],inactive
same,Potency,[13],inactive
O=Cc1ccccc1O,Potency,[12],inactive
same,Potency,[13],inactive
